Screening results as filed in PubChem BioAssay.
MBNL1 CUG block – qHTS Assay for Inhibitors of MBNL1-poly(CUG) RNA binding; Muscleblind-like protein 1 (Homo sapiens), Q9NR56; TR-FRET MBNL1-His/biotin-(CUG)12 binding, 665/545 ratio; Potency, µM (titrated, usually from 57.5 µM), without a hit: at the top dose activity change, negative = inhibition, actives largely listed as inhibitors; actives 0.036% (n = 280,000); active means well fitted inhibition curve with a large enough effect in the signal ratio, with a control signal flat, not every such curve was filed as active; inconclusive means small, poorly fitted or top-dose-only effect, or effect the other way, or a change in a side signal; inactive means no such curve, though single readings can be large or run the other way; the % refers to the signal ratio; further: potency means the concentration at half of the fitted maximal effect; on the % scale 0 is the no-effect control and ±100 the full control effect
Target sequence (Q9NR56 whole entry, looked up): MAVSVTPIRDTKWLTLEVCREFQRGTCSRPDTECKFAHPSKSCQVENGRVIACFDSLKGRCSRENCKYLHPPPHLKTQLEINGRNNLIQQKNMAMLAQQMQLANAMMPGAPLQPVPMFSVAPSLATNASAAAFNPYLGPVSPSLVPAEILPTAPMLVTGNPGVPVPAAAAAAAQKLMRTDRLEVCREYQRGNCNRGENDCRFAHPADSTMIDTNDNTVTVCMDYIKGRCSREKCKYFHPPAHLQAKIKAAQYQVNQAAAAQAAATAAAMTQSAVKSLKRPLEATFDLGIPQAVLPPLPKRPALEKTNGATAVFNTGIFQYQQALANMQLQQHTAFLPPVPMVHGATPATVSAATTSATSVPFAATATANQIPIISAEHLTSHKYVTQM
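Ratiometric TR-FRET (665 over 545 nm, excitation 340 nm) tracks disruption of MBNL1-His/biotin-(CUG)12 complex after 60 min at room temperature, with compounds at 92 nM to 58 uM final.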
Glioma ERSR ind – qHTS for Inducers of the Endoplasmic Reticulum Stress Response (ERSR) in Human Glioma: qHTS. U87-MG GRP78 promoter luciferase reporter, 16 h. Potency, µM, inactives show top-dose activation, most hits filed as activators. actives 0.02% (n = 420,000). AID 602332, 2012; further: potency means the concentration at half of the fitted maximal effect; series mostly up to about 76 µM; % of control where 0% means no effect; nearly all actives have a fitted effect of over 35% in size
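Stably transfected U87-MG glioma cells carrying a GRP78-based luciferase sensor; 16 h compound incubation. Luminescence end-point read 10 min after Bright-Glo addition at room temperature.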
TDP43 rescue – qHTS of TDP-43 Inhibitors; TDP-43 expressing yeast growth rescue, BacTiter-Glo, 24 h; Potency, µM (highest dose often 46.1 µM), without a hit: at the top dose growth rescue (activation), most hits filed as activators; actives 1.8% (n = 410,000); further: potency means the concentration at half of the fitted maximal effect; % of control where 0% means no effect; nearly all actives have a fitted effect of over 50% in size
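Yeast expressing TDP-43 (pregrown in raffinose, seeded at OD600=0.02 in galactose medium) exposed to compounds 24 hr at 30 deg C. Growth read by BacTiter-Glo luminescence; rescue of toxicity appears as increased signal.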
Abeta rescue – qHTS for compounds that reverse cellular toxicity of Amyloid beta (A-beta) peptide in yeast: Primary Screen | yeast expressing A-beta42, growth rescue, OD600, 48 h; response scale: 0% DMSO, 100% iron-clioquinol control | actives 0.063% (n = 410,000) | AID 1347071, 2019 | Potency, µM (doses to about 46.1 µM), most hits filed as activators; further: potency means the concentration at half of the fitted maximal effect; nearly all actives have a fitted effect of over 55% in size
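Growth rescue measured by 600 nm absorbance after 48 h yeast culture at 30 C with compound. Values normalized between DMSO and an equimolar ferric chloride plus clioquinol control.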
aSyn yeast inh – qHTS of alpha-syn Inhibitors. AID 652106, 2013. Potency, µM (highest dose often 46.1 µM), for inactives: at the top dose growth rescue (activation), hits mostly activators. actives 0.14% (n = 370,000). Yeast expressing alpha-synuclein, growth rescue, BacTiter-Glo, 24 h; further: potency means the concentration at half of the fitted maximal effect; % of control where 0% means no effect; nearly all actives have a fitted effect of over 65% in size
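Readout is rescue of growth in alpha-synuclein-expressing yeast, so inhibitors of toxicity appear as activators. Growth after 24 hr at 30 deg C in galactose medium is quantified by luminescence.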
FUS yeast rescue – qHTS for Suppressors of FUS Proteinopathy: Primary screen using FUS-linked yeast assay | S. cerevisiae FUS-expressing, growth rescue, OD600, 24 h | Potency, µM (titrated, usually from 76.6 µM), actives largely listed as activators | actives 0.24% (n = 390,000);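 further: potency means the concentration at half of the fitted maximal effect; plate controls were DMSO vehicle for no effect and reference control for full effect; nearly all actives have a fitted effect of over 55% in size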
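Cultures pregrown in 2.5% raffinose medium are shifted to minimal medium containing 2% galactose to express toxic FUS. Compounds are tested at several concentrations. After 24hr at 30C, growth is quantified at 600 nm absorbance.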
MBNL1-CUG FRET – qHTS Assay for Inhibitors of MBNL1-poly(CUG) RNA binding: Initial hit validation from the primary screen; shares compounds with MBNL1 CUG block; TR-FRET MBNL1-His / biotin-(CUG)12 binding, 60 min; Potency, µM (top dose mostly 57.6 µM), for inactives: at the top dose activity change, negative = inhibition, usual class: inhibitors; actives 50% (n = 140); AID 493199, 2011
MBNL1-CUG Alpha – qHTS Assay for Inhibitors of MBNL1-poly(CUG) RNA binding: Initial hit validation in AlphaScreen assay for MBNL1-(CUG)12 binding. shares compounds with MBNL1 CUG block. AlphaScreen MBNL1-His / biotin-(CUG)12 binding. Potency, µM (series often up to 57.7 µM), for inactives: at the highest dose activity, negative = inhibition, hits mostly inhibitors. actives 30% (n = 140)
MBNL1 HTRF CS – qHTS Assay for Inhibitors of MBNL1-poly(CUG) RNA binding: Counterscreen HTRF assay; shares compounds with MBNL1 CUG block; His-Menin/biotin-MLL peptide TR-FRET counterscreen; Potency, µM (doses to about 57.6 µM), for inactives: at the highest dose activity, negative = inhibition, actives largely listed as inhibitors; actives 20% (n = 120); AID 651843, 2012
* = called active by the depositor; i = inactive; ? = inconclusive; . = no result given; [ ] = another dose, or the depositor's remark. Only some compounds are listed: those with a hit (about 2% of all), similar ones and a draw of the others. Unless noted, the call rests on the fitted dose curve; in most records, active means well fitted curve in the direction sought with a large enough effect; inconclusive means small, poorly fitted or top-dose-only effect, or another doubt; inactive means no such curve, though single readings can be large; an effect the other way counts as inactive or inconclusive.

SMILES	MBNL1 CUG block	Glioma ERSR ind	TDP43 rescue	Abeta rescue	aSyn yeast inh	FUS yeast rescue	MBNL1-CUG FRET	MBNL1-CUG Alpha	MBNL1 HTRF CS
O=C1NCCc2c1[nH]c1c(Cl)ccc(Cl)c21	10%	-8%	10µM*	i	14%	i	.	.	.
Clc1ccccc1-c1nc2ccccc2c2nncn12	-2%	-8%	40µM*	i	-3%	i	.	.	.
CCn1c(-c2ccccc2F)nc2cc(C(=O)N3CCCC(CO)C3)cc(NC(C)=O)c21 (configuration not stated)	.	-1%	.	.	.	.	.	.	.
O=C(COc1ccc(Cl)cc1)NCC(c1ccco1)S(=O)(=O)c1ccccc1 (configuration not stated)	.	-2%	6%	i	.	i	.	.	.
CCOC(=O)N/N=C/c1c(C)nn(-c2cccc(C(F)(F)F)c2)c1Cl	-9%	-3%	13µM*	?	-23%	i	.	.	.
Cc1ccc(S(=O)(=O)n2ccc(-c3c(-c4ccc(Cl)cc4)noc3C)n2)cc1	.	.	.	.	.	i	.	.	.
CN(C(=O)COC(=O)c1ccc(-c2ccc(O)cc2)cc1)C1CCS(=O)(=O)C1 (configuration not stated)	40µM*	1%	-10%	i	0%	i	?	21µM*	-13%
COc1ccccc1NC(=S)OC1CCC12CCC(c1ccccc1)CC2 (configuration not stated)	.	.	.	.	.	i	.	.	.
COC(=O)CS(=O)(=O)c1nnc([C@H](Cc2ccccc2)NC(=O)OC(C)(C)C)o1	3%	-14%	35µM*	i	-21%	.	.	.	.
O=C(Nc1ccc(F)c(Cl)c1)Nn1cnnc1	40µM*	.	.	.	.	.	13µM*	-19%	?
COCC(=O)N(C)[C@H]1C[C@H]2c3[nH]c4cccc(-c5cccc(F)c5)c4c3CCN2C(=O)[C@H]1[C@H](C)O	.	.	.	.	.	i	.	.	.
Cc1c(C(=O)NCCO)sc2nc3n(c(=O)c12)CCC3	-12%	0%	-22%	i	-6%	i	.	.	.
O=C(c1ccc(O)cc1)c1ccc(Cl)cc1	3%	4%	11µM*	i	10%	i	.	.	.
Clc1ccc(-c2nnc(CSc3nnc(-c4cccs4)n3Cc3ccccc3)o2)cc1	-17%	-4%	18µM*	i	?	?	.	.	.
COc1ccc(F)c(CN2CCOc3ccc(CN4CCCCC4CO)cc3C2)c1 (configuration not stated)	.	-2%	.	.	.	.	.	.	.
CC(=O)c1ccc(OC(=O)Oc2ccc(C(C)=O)cc2)cc1	.	-3%	-20%	i	-9%	.	.	.	.
O=C1N(c2ccc(Cl)c(Cl)c2)CN(Cc2ccccc2)CN1n1cnnc1	13µM*	0%	-1%	i	-11%	i	16µM*	-4%	?
O=C(NCCCN1CCCCCC1)c1ccc(CS(=O)(=O)Cc2ccccc2F)o1	40µM*	-5%	-29%	i	-1%	i	?	0%	-2%
COc1ccc2c(c1)-c1nc(-n3ncc(C(=O)NC(C)(C)CO)c3C3CC3)ncc1CC2	.	12%	.	.	.	.	.	.	.
Cc1nn(C(=O)COc2ccc(Cl)cc2)c(C)c1Sc1ccccc1	.	0%	0%	i	.	i	.	.	.
Cc1cccc(Cn2cc(COC(=O)Nc3ccc(F)cc3)nn2)c1	.	.	.	.	.	i	.	.	.
COc1ccc(Cc2nc3c4cnn(-c5ccccc5F)c4ncn3n2)cc1	.	.	?	i	.	i	.	.	.
CCCNC(=O)Nc1cc(OC)c(OC)cc1Cc1nccc2cc(OC)c(OC)cc12	25µM*	6%	0%	i	-4%	i	13µM*	0%	?
COc1ccc2ccccc2c1C=NNC(=O)c1cc(-c2ccc(C)c(C)c2)n[nH]1	.	.	.	.	.	i	.	.	.
O=C(NCc1nc2ccccc2[nH]1)C1=C[C@@H](c2ccc(C(F)(F)F)cc2)C[C@@H](OCc2ccc(CO)cc2)O1	.	-5%	3%	i	-3%	32µM*	.	.	.
O=C(NCC1CCC2(CCN(Cc3cc4ccccc4o3)CC2)O1)c1ccccc1 (configuration not stated)	.	-4%	.	.	.	.	.	.	.
Cc1cc(C(=O)NCCN2Cc3ccccc3OC(c3ccccc3F)C2)no1 (configuration not stated)	.	0%	.	.	.	.	.	.	.
COc1ccc(C(=O)N/N=C(\C)c2ccccn2)cc1OC	25%	-3%	14%	i	8%	i	.	.	.
c1csc(C(c2nnnn2C2CCCCC2)N2CCCC3(CCCCC3)C2)c1 (configuration not stated)	25µM*	-3%	8%	i	-12%	i	-19%	-21%	-4%
